Compounds with a hit are over-represented: about 19% of the library has one in this group of screens.
TDP1 cell CPT: growth inhibition of DT40 Tdp1-/-;hTDP1 cells with camptothecin (screen for TDP1 inhibitors); chicken DT40 Tdp1-/-;hTDP1 cells + 20 nM CPT, ATP luminescence, 48 h; Potency, µM (titrated, usually from 46.2 µM), without a hit: at the highest dose activity change, negative = growth inhibition, usual class: inhibitors; 420,000 tested, 12% active; further: potency means the concentration at half of the fitted maximal effect; nearly all actives have a fitted effect of over 55% in size
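Chicken DT40 Tdp1-/- cells complemented with human TDP1, 400 cells/well, exposed to compounds plus 20 nM camptothecin for at least 48 h at 37 C; viability read as ATP content by CellTiter-Glo luminescence.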
DT40 TDP1 no CPT: qHTS for Inhibitors of human tyrosyl-DNA phosphodiesterase 1 (TDP1): qHTS in cells in absence of CPT; AID 686978, 2013; 420,000 tested, 15% active; DT40 Tdp1-/- hTDP1 cells, no CPT, ATP luminescence, 48 h; Potency, µM (series often up to 46.2 µM), for inactives: top-dose activity change, negative = growth inhibition, hits mostly inhibitors; further: potency means the concentration at half of the fitted maximal effect; nearly all actives have a fitted effect of over 55% in size
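Camptothecin absent (DMSO only). Human TDP1-complemented DT40 knockout cells, 400 cells/well, 37 °C for minimum 48 hr; ATP measured via CellTiter-Glo, 30 min dark incubation, luminescence.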
IL1B secr inh: inhibitors of inflammasome signaling (IL-1 beta secretion) | THP-1 LPS/ATP IL-1B secretion, AlphaLISA, 16 h; stronger effect = lower value | AID 743279 | 360,000 tested, 4.7% active | activity change, % at 57.5 µM; in the data active means activity change below about -50%; inconclusive means mostly about -30% to -49%
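Secreted IL-1B measured by AlphaLISA bead assay after 16 h compound exposure of THP-1 cells; compounds (final up to 57.5 uM) added 1 h before LPS (250 ng/mL) and ATP (1.25 mM) stimulation; lower signal means less secretion.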
TDP1 block: blocks human tyrosyl-DNA phosphodiesterase 1 | Q9NUW8 | recombinant TDP1, AlphaScreen DNA substrate cleavage | Potency, µM (titrated, usually from 130 µM), for inactives: at the highest dose activity change, negative = inhibition, actives largely listed as inhibitors | 350,000 tested, 0.28% active; further: potency means the concentration at half of the fitted maximal effect; nearly all actives have a fitted effect of over 40% in size
Target sequence (Q9NUW8 whole entry, looked up): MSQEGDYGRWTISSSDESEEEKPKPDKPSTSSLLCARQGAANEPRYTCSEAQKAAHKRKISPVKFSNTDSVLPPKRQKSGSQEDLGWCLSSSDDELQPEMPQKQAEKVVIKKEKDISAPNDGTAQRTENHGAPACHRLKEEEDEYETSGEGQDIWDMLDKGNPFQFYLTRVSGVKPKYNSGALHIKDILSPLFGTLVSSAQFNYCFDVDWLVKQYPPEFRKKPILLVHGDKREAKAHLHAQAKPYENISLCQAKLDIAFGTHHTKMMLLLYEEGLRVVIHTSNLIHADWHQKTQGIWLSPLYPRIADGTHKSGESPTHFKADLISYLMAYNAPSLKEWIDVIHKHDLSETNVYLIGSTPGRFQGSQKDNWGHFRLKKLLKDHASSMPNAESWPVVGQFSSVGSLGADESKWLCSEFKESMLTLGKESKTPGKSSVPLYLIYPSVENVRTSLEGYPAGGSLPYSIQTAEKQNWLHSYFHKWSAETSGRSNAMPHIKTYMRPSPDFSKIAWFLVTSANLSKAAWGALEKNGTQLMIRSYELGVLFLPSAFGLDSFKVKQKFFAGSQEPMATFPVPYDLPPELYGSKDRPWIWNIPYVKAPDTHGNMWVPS
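Recombinant E. coli-expressed Tdp1 (1 nM) preincubated with compound 15 min at RT, then 5'-biotin/3'-phosphotyrosine-FITC DNA substrate (15 nM) added for 5 min. AlphaScreen beads (10 ug/ml) added, 10 min RT; tyrosine-FITC cleavage read as signal loss.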
ELG1 repair inh: ELG1-dependent DNA repair inhibition | Potency, µM (top dose mostly 46.1 µM), without a hit: top-dose activity change, negative = inhibition, usual class: inhibitors | 330,000 tested, 2.3% active | HEK293T ELG1-luciferase reporter, luminescence, 16 h; DNA damage induced by 5-fluorouridine; further: potency means the concentration at half of the fitted maximal effect; nearly all actives have a fitted effect of over 55% in size
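Quantitative HTS, concentration-response format. 2,000 cells/well co-treated with 5-fluorouridine and compound, 16 hr in 5% CO2 at 37 °C; ONE-Glo luminescence read after 30 min.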
Giardia kill: kills Giardia lamblia; Giardia lamblia trophozoite viability; activity change, % at 7.66 µM, hits read low; 340,000 tested, 0.15% active; in the data active means activity change below about -80%; inconclusive means between about -30% and that limit;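 further: parasites exposed to compound for two days anaerobically before the ATP read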
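Luminescent ATP signal served as the viability read-out, measured 15-30 min after adding ATP detection reagent to trophozoites that had been incubated with compounds for 48 hrs at 37 deg C anaerobically at 100 cells/well.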
Active calls of the source: *; u = inconclusive; x = no result given; ! = not confirmed by another sample; [ ] = another dose, or the depositor's remark. Unless noted, the call rests on the fitted dose curve; in most records, active means well fitted curve in the direction sought with a large enough effect; inconclusive means small, poorly fitted or top-dose-only effect, or another doubt; inactive means no such curve, though single readings can be large; an effect the other way counts as inactive or inconclusive. On the % scale 0 is the no-effect control and ±100 the full control effect.

SMILES	TDP1 cell CPT	DT40 TDP1 no CPT	IL1B secr inh	TDP1 block	ELG1 repair inh	Giardia kill
CCOC(=O)c1ccc(S(=O)(=O)N2CCN(C(=O)CSc3nc4ccccc4o3)CC2)cc1	12µM*	12µM*	0	0%	u	11
COc1ccc(C(=O)Nn2c(SCC(=O)NC3CCCCC3)nc3ccccc3c2=O)cc1	2%	-15%	u	5%	u	-12
CCc1ccc(NC(=O)Cn2c(=O)n(CCCC(=O)NCc3ccccc3Cl)c(=O)c3ccccc32)cc1	-10%	-26%	x	4%	x	x
CCc1ccc(-n2c(SCC(=O)c3ccc4c(c3)NC(=O)CO4)nc3ccccc3c2=O)cc1	u	21µM*	53	1%	u	7
COc1ccc(-c2cc(C(=O)N3CCN(c4ccccc4)CC3)no2)cc1	18µM*!	21µM*!	-53*	-5%	u	9
Fc1ccc(OCCn2cnc(Cl)c2Cl)cc1	-1%	-2%	-26	-1%	u	2
Cn1nnnc1Sc1ncnc2scc(-c3cccc(C(F)(F)F)c3)c12	x	x	x	1%	u	0
COc1ccc(S(=O)(=O)N2CCOCC2)cc1NC(=O)/C=C/c1ccc(F)cc1	7%	-6%	-29	0%	-16%	-15
Cc1cccc(OCC(=O)OCc2cc(=O)n3nc(C4CCCCC4)sc3n2)c1	-17%	-9%	x	8%	x	x
COCCCn1c(SCC(=O)c2ccccc2)nc2ccccc2c1=O	u	23µM*	-11	4%	u	-10
O=C(NC1CCCCC1)Oc1cc2oc(=O)sc2cc1Br	16µM*	u	-17	x	u	0
CCCCOc1cccc(C(=O)Nc2sc3c(c2C(=O)OCC)CCCC3)c1	-3%	-8%	x	4%[2.28 µM]	x	x
CCOc1cccc(C2C=C(c3ccc4c(c3)OCO4)NC(c3ccccc3F)N2)c1O (centres undefined)	11µM*	16µM*	x	3%	x	u
CN(CC(=O)Nc1cccc(Cl)c1)S(=O)(=O)c1ccc2c(c1)n(C)c(=O)c(=O)n2C	-4%	-4%	13	3%	24%	1
CCN1CCN(c2nc3ccccc3nc2C(C#N)C(=O)OCc2ccccc2)CC1 (centres undefined)	23µM*	u	-10	9%	18µM*	4
Cc1ccc2[nH]c(=O)c(CN(Cc3cccs3)Cc3nnnn3Cc3ccco3)cc2c1	u	18µM*	x	4%	x	-25
CCOc1ccc(-c2nnc(N3CCCCC3)c3ccccc23)cc1	23µM*	16µM*	u	0%	u	6
Cc1ccc2nc(N(CCCN(C)C)C(=O)c3ccco3)sc2c1	u	u	-11	5%	u	-2
CC1CC(C)CN(C(=O)Cn2ncc3c([nH]c4ccccc43)c2=O)C1 (centres undefined)	u	u	27	2%	-4%	-9
CCCn1c(=O)[nH]c(=O)c2c1nc(-c1ccc(OC)c(Br)c1)n2CCOC	1%	-14%	59	1%	-2%	13
CC(C)(C)c1nnc(NC(=O)CCS(=O)(=O)Cc2ccccc2)s1	9.2µM*	12µM*	-2	9%	-2%	-6
